The source of these data is PubChem BioAssay.

A short description of assay [1]: optical density shifts of acrAB sulA E. coli – strain DRC41, OD650, 48 h, E. coli filamentation inducer project, primary screen (AID 1152).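 Note: E. coli MC1000 strain DRC41 lacking acrAB efflux pump and sulA.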 Conditions: higher = more signal, called active from +8 up or from −8 down.
A short description of assay [2]: probe aLefty1 binding on compound microarray – biochemical, small-molecule microarray, 635/667 nm fluorescence, primary screen (AID 1153).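 Note: score merges spot fluorescence with signal-to-noise ratio from the scanned slide images.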 Conditions: higher = more signal.
A short description of assay [3]: plasmodial surface anion channel blockers, osmotic lysis – cell-based, P. falciparum Indochina, OD700, 1 h, primary screen (AID 1154). As to conditions: P. falciparum Indochina infected RBC osmotic lysis, higher = more signal, called active from +8 up or from −8 down.
Assay [4] is described as follows: plasmodial surface anion channel blockers, osmotic lysis – cell-based, P. falciparum Indochina, OD700, 2 h, primary screen (AID 1155).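 Note: lysis reports solute entry through the parasite surface anion channel PSAC.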 Conditions: P. falciparum Indochina infected erythrocytes, higher = more signal, called active from +8 up or from −8 down.
Assay [5] can be described thus: changes in parasitized red cell lysis, either direction – P. falciparum Indochina, OD700, 3 h, PSAC antagonist project, primary screen (AID 1156). As to conditions: P. falciparum-infected erythrocytes, osmotic lysis, higher = more signal, called active from +8 up or from −8 down.
The nature of assay [6]: plasmodial surface anion channel blockers, osmotic lysis – cell-based, P. falciparum Indochina, OD700, 18 h, primary screen (AID 1157). As to conditions: P. falciparum Indochina infected erythrocytes, osmotic lysis OD700, 18 h; higher = more signal, called active from +8 up or from −8 down.
Assay [7] in a line: S6 kinase pathway phospho-S6 level changes – cell-based, A549, cytoblot, luminescence, serum-stimulated, primary screen (AID 1158).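 Note: serum-stimulated A549 lung adenocarcinoma cells; signal is phosphorylated S6 detected by cytoblot immunostaining with HRP secondary.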 As to conditions: 5 h, higher = more signal.
Assay [8] deals with NADPH oxidase 2 (Homo sapiens) (UniProt P04839). The assay is described as follows: compounds shifting NOX2 Amplex Red fluorescence – cell-based, HEK293-NOX2, PMA-stimulated, NOX inhibitor project, primary screen (AID 1159). Note: test concentration not given here. As to conditions: 45 min, higher = more signal, called active from +8 up or from −8 down.
NADPH oxidase 2 (Homo sapiens), sequence (P04839 whole entry, looked up): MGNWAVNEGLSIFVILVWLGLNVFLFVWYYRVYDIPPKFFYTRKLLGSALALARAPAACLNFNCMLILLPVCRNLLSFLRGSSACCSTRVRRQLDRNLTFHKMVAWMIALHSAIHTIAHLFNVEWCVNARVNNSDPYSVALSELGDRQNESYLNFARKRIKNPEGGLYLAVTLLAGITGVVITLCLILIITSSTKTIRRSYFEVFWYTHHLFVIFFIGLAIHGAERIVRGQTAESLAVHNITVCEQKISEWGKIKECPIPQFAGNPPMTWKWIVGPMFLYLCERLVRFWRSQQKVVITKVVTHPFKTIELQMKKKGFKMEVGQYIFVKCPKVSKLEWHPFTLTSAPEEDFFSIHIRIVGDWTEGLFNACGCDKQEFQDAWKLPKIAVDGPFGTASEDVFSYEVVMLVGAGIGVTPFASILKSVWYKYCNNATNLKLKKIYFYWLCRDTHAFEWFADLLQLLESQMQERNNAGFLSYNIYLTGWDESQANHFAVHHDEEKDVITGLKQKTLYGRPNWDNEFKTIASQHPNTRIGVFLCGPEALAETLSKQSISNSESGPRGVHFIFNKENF
The target of assay [9] is NADPH oxidase 4 (Homo sapiens) (UniProt Q9NPH5). The assay is described as follows: compounds shifting NOX4 Amplex Red fluorescence – cell-based, HEK293-NOX4, tetracycline-induced, NOX inhibitor project, primary screen (AID 1160). Conditions: HEK293-NOX4, Amplex Red H2O2 fluorescence, 45 min; higher = more signal, called active from +8 up or from −8 down.
NADPH oxidase 4 (Homo sapiens), sequence (Q9NPH5 whole entry, looked up): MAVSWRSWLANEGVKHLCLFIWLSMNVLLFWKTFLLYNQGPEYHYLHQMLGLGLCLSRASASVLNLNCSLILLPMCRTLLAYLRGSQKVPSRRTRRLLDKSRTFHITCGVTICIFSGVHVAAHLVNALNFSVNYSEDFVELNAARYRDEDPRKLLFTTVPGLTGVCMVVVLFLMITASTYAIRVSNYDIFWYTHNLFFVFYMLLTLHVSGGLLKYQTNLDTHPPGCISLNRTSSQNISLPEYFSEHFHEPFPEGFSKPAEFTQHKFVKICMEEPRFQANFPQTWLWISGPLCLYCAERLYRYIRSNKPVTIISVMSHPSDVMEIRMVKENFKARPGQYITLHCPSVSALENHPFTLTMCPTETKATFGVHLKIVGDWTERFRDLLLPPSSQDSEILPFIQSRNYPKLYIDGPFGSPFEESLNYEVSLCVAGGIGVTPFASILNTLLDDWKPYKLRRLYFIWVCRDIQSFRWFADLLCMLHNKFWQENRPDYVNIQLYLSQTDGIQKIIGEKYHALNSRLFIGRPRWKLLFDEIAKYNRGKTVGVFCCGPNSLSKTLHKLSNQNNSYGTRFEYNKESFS
Assay [10] concerns the target NADPH oxidase 5 (Homo sapiens) (UniProt Q96PH1). The assay is described as follows: compounds shifting NOX5 Amplex Red fluorescence – cell-based, HEK293-NOX5, NOX inhibitor project, primary screen (AID 1161). Conditions: HEK293-NOX5, ionomycin, 45 min, higher = more signal.
Assay [11] is described as follows: compound effects on lung adenocarcinoma cell viability – A549, calcein-AM fluorescence, 48 h, basal, profiling panel (AID 1162). Note: test concentration not given here. As to conditions: higher = more signal.
Assay [12] can be described thus: compound effects on differentiated 3T3-L1 adipocyte viability – cell-based, 3T3-L1 adipocytes, calcein-AM fluorescence, 48 h, basal, profiling panel (AID 1163). Note: test concentration not given here. Conditions: 3T3-L1 adipocytes viability, higher = more signal.
The nature of assay [13]: compound effects on hepatocellular carcinoma cell viability – HepG2, calcein-AM fluorescence, 48 h, basal, profiling panel (AID 1164). Note: test concentration not given here. Conditions: higher = more signal.
Assay [14] can be described thus: compound effects on multiple myeloma cell viability – MM1S, calcein-AM fluorescence, 48 h, basal, profiling panel (AID 1165). Note: test concentration not given here. As to conditions: higher = more signal.
A short description of assay [15]: calcein-AM signal in unstimulated myeloma cells – cell-based, calcein-AM fluorescence, 48 h, PK04 Diversity Set, profiling panel (AID 1166).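 Note: cells grown under basal conditions without added stimulus; test concentration not given here.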 Conditions: RPMI8226 myeloma viability, higher = more signal.
The nature of assay [16]: JC-1 mitochondrial signal, unstimulated HepG2 cells – cell-based, JC-1 fluorescence, 24 h, 100 nL compound, profiling panel (AID 1167). Note: test concentration not given here. As to conditions: HepG2 mitochondrial potential, higher = more signal.
Assay [17] in a line: JC-1 mitochondrial signal, unstimulated adipocytes – cell-based, JC-1 fluorescence, 3T3-L1 adipocytes, 24 h, 100 nL compound, profiling panel (AID 1168). Note: test concentration not given here. As to conditions: JC-1 mitochondrial fluorescence, higher = more signal, called active from +8 up or from −8 down.
Assay [18] is described as follows: JC-1 mitochondrial signal, unstimulated myeloma cells – cell-based, JC-1 fluorescence, RPMI8226, 24 h, 100 nL compound, profiling panel (AID 1169). Note: test concentration not given here. Conditions: JC-1 mitochondrial potential fluorescence, higher = more signal.
Assay [19] can be described thus: JC-1 mitochondrial signal, unstimulated MM1S myeloma – cell-based, JC-1 fluorescence, 24 h, 100 nL compound, profiling panel (AID 1170). Note: test concentration not given here. Conditions: MM1S mitochondrial potential, higher = more signal.
Assay [20] in a line: resazurin metabolic signal in A549 cells – cell-based, resazurin fluorescence, 24 h, PK04 Diversity Set, profiling panel (AID 1171). Note: test concentration not given here. Conditions: A549 viability, higher = more signal, called active from +8 up or from −8 down.

Active and inactive are the calls of the source.

NADPH oxidase 5 (Homo sapiens), sequence (Q96PH1 whole entry, looked up): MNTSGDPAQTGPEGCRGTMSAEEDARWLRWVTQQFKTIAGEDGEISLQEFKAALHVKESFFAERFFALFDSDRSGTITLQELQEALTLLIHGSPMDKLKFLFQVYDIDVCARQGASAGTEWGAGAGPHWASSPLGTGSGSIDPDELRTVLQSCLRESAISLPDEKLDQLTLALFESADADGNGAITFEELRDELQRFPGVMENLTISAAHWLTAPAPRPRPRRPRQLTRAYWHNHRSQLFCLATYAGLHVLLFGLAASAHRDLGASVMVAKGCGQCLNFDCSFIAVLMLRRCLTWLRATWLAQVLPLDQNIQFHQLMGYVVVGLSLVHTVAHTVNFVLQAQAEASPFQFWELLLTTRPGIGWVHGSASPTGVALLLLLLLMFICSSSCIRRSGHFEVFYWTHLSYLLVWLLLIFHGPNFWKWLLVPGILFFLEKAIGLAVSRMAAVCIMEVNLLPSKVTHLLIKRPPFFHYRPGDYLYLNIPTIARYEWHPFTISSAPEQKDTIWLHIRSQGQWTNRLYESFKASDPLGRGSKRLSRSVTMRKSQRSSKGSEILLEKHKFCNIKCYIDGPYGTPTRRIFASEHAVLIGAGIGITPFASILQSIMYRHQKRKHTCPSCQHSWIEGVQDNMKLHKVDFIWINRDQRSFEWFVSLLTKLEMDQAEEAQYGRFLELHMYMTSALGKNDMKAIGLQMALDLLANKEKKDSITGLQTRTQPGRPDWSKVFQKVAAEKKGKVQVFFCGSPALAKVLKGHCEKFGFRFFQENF

`NC(=O)NCC#Cc1ccc2c(c1)[C@]1(C(=O)N2)[C@H](C(N)=O)[C@H]2C(=O)O[C@H](c3ccccc3)[C@H](c3ccccc3)N2[C@@H]1c1ccc(O)cc1`: the z-score in assay [1] is 0.0502 (inactive); in assay [3] it was 0.271 (inactive); in assay [4], 0.436 (inactive); in [5] it was 0.471 (inactive); in assay [6], 0.124 (inactive); in [7], 0.226. Moreover, the z-score in assay [8] was 0.122 (inactive); in [9] it was -0.519 (inactive); in [10], -0.479; in [11], -0.851; in assay [12] it was -0.842; in assay [13], -0.848. The z-score was 0.201 in [14]; 0.375 in [15]; -1.73 in assay [16]; -0.344 (inactive) in assay [17]; -0.758 in assay [18]; -0.094 in [19]. Besides, in assay [20], the z-score was 0.808 (inactive). Besides, the composite z-score in assay [2] is 1.73.
For `COc1ccc([Si](C)(C)[C@H]2[C@H](CC(=O)N3Cc4ccccc4C[C@H]3CO)O[C@@]3(C(=O)N(Cc4cccc(N5CCC5=O)c4)c4ccccc43)[C@@H]2C)cc1`, the z-score in assay [1] was -0.372 (inactive); in [3], 5.46 (inactive); in assay [4] it was 1.63 (inactive); in assay [5], 0.011 (inactive); in assay [6], 1.09 (inactive); in assay [7], -0.0301. The z-score was -1.15 (inactive) in assay [8]; -0.95 (inactive) in assay [9]; -1.44 in assay [10]; 0.0575 in [11]; 0.441 in assay [12]; -0.616 in assay [13]. In addition, the z-score is -2.68 in assay [14]; -3 in assay [15]; 0.419 in assay [16]; 0.465 (inactive) in [17]; -1.02 in assay [18]; -1.23 in assay [19]. Besides, the z-score in assay [20] is -0.919 (inactive). In addition, the composite z-score in assay [2] was -0.0536.
As to `CN1C(=O)C2C=CC(C(O)c3ccco3)N(Nc3ccccc3)C2C1=O` (stereo not given), the z-score in [1] is -1.63 (inactive); in [3], 0.233 (inactive); in [4], 0.742 (inactive); in assay [5], -0.283 (inactive); in assay [6], 1.34 (inactive); in assay [7] it was -1.2. Besides, the z-score is -1.76 (inactive) in assay [8]; -3.72 (inactive) in assay [9]; -2.54 in assay [10]; -0.835 in [11]; -1.12 in assay [12]; -0.315 in [13]. In addition, the z-score in assay [14] was -1.34; in [15], -0.137; in assay [16], -1.67; in [17], -0.783 (inactive); in [18], 0.819; in assay [19] it was -0.101. Besides, the z-score in assay [20] was -0.579 (inactive). The composite z-score in [2] came to 0.335.
Turning to `CN(C)C(=O)[C@]1(Cc2ccccc2N=[N+]=[N-])N=C(c2ccc(OCCCO)cc2)O[C@@H]1c1ccccc1N=[N+]=[N-]`, the z-score in assay [1] was 1.02 (inactive); in assay [3], 30.7 (active); in assay [4] it was 25.6 (active); in [5] it was 1.15 (inactive); in assay [6] it was 7.43 (inactive); in assay [7], 2.53. Also, the z-score is -1.59 (inactive) in assay [8]; 0.482 (inactive) in [9]; 0.199 in [10]; 0.03 in [11]; 0.899 in assay [12]; -0.468 in [13]. In addition, the z-score in [14] was -3.3; in [15], -3.67; in assay [16], 1.53; in assay [17] it was 1.41 (inactive); in assay [18], -0.946; in [19] it was -1.8. For the same compound, in assay [20], the z-score was -2.16 (inactive). The same compound yielded a composite z-score in [2] of 0.431.
For `CCCCCN1CC=CC23O[C@@H]4/C=C\CCC(C)OC(=O)C4[C@H]2C(=O)N(C(C)CO)[C@@H]3C1=O` (stereo not given in full), the z-score was 0.585 (inactive) in assay [1]; 0.901 (inactive) in [3]; -0.356 (inactive) in assay [4]; 0.847 (inactive) in assay [5]; 0.355 (inactive) in assay [6]; -0.0749 in assay [7]. The z-score was 0.642 (inactive) in assay [8]; -0.2 (inactive) in assay [9]; 1.84 in [10]; 0.342 in assay [11]; 0.287 in assay [12]; 0.356 in assay [13]. For the same compound, the z-score was 0.508 in assay [14]; 0.311 in [15]; 0.558 in [16]; -0.00375 (inactive) in [17]; 0.724 in assay [18]; -0.759 in [19]. Moreover, the z-score in assay [20] is 1.02 (inactive). In assay [2], the composite z-score came to 0.0077.
With `C=CCOC(=O)[C@H]1[C@@H]2C(=O)O[C@@H](c3ccccc3)[C@@H](c3ccccc3)N2[C@@H](c2ccc(OCCOC(=O)[C@H]3C[C@H]4C(=O)N[C@@H](CCCCN(C)C)C(=O)N4[C@H]3c3ccc(O)cc3)cc2)[C@]12C(=O)Nc1ccc(I)cc12`, the z-score in assay [1] is -0.635 (inactive); in [3], 5.21 (inactive); in assay [4], 1.13 (inactive); in [5], -0.286 (inactive); in assay [6] it was 0.522 (inactive); in [7], -0.236. Besides, the z-score in assay [8] was 2.18 (inactive); in assay [9], 1.06 (inactive); in assay [10], 1.72; in assay [11] it was -0.041; in assay [12], -0.032; in assay [13], -0.959. The z-score in [14] was -0.203; in assay [15], 0.427; in assay [16], 0.75; in assay [17] it was -0.623 (inactive); in assay [18] it was 0.742; in [19], 0.192. In assay [20], the z-score is -0.708 (inactive). The same compound gave a composite z-score in assay [2] of 0.461.
On to `C=CCOC(=O)[C@@H]1[C@H]2C(=O)O[C@H](c3ccccc3)[C@H](c3ccccc3)N2[C@H](c2ccc(OCCOC(=O)[C@@H]3C[C@@H]4C(=O)NCC(=O)N4[C@@H]3c3ccc(O)cc3)cc2)[C@@]12C(=O)Nc1ccc(I)cc12`, for which the z-score is 0.0692 (inactive) in [1]; 0.894 (inactive) in [3]; 0.553 (inactive) in assay [4]; 1.58 (inactive) in [5]; 0.398 (inactive) in [6]; 0.0971 in assay [7]. For the same compound, the z-score is 1.46 (inactive) in [8]; 0.978 (inactive) in assay [9]; 1.35 in [10]; -0.814 in assay [11]; 0.198 in assay [12]; -0.207 in assay [13]. The z-score in assay [14] is -0.647; in [15] it was -0.319; in assay [16], -2.11; in assay [17], -0.444 (inactive); in assay [18], -0.972; in assay [19] it was -0.919. Besides, in [20], the z-score was 0.994 (inactive). Also, the composite z-score in assay [2] was -0.404.
With `CN(C)CCCC[C@@H]1NC(=O)[C@H]2C[C@@H](C(=O)NCCCCCCN)[C@@H](c3ccc(O)cc3)N2C1=O`, the z-score is 0.51 (inactive) in [1]; 0.453 (inactive) in [3]; 0.374 (inactive) in assay [4]; 1.31 (inactive) in [5]; 0.0314 (inactive) in assay [6]; -0.24 in [7]. The z-score in [8] was 0.277 (inactive); in [9], 0.236 (inactive); in [10], 0.731; in assay [11] it was 0.168; in assay [12], 0.526; in [13] it was -0.0064. In addition, the z-score in assay [14] was -0.314; in [15], 0.226; in assay [16], -0.878; in [17] it was 0.862 (inactive); in assay [18], -0.128; in assay [19] it was 0.119. Also, the z-score in assay [20] was 0.286 (inactive). Besides, the composite z-score in assay [2] amounted to 1.5.
